The campaign covered roughly 16,000 compounds. About 5,100 (32%) were called active. Roughly 25% stayed inconclusive and do not appear here. Some of the results follow. A number with no mark means an inactive call. The call rests on the fitted dose curve; in most records, active means well fitted curve in the direction sought with a large enough effect; inconclusive means small, poorly fitted or top-dose-only effect, or effect the other way; inactive means no such curve, though single readings can be large or run the other way.
On the % scale 0 is the no-effect control and ±100 the full control effect.

This experiment deals with Cytochrome P450 3A4 (Homo sapiens) (UniProt P08684). Description: Cytochrome panel assay with activity outcomes. To be noted: recombinant CYP, pro-luciferin dealkylation, luminescence, p450-cyp3a4; series mostly up to 57.1 µM; activity, negative = inhibition: at the top concentration.
Cytochrome P450 3A4 (Homo sapiens), sequence (P08684 whole entry, looked up): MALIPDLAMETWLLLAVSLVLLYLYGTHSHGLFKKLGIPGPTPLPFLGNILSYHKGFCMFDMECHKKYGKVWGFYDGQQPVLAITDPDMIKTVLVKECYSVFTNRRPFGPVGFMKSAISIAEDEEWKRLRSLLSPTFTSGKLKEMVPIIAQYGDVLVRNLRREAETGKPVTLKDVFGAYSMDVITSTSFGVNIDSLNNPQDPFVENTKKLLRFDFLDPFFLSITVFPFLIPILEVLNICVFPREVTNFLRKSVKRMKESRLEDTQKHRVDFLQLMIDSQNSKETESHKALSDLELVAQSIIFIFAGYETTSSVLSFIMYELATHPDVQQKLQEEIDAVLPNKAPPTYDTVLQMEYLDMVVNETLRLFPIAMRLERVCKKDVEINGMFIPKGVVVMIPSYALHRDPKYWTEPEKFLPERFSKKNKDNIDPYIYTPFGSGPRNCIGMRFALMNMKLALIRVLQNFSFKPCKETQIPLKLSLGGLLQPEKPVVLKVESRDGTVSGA
For the compound `CN1CCN(CCc2ccc(Cl)c(Cl)c2)CC1`, the “activity, negative = inhibition” value is -3.98%.

As to `C/C(CCN1CCCCc2nc(C)c(C)cc21)=N\OC[C@@H](O)COCc1ccco1`, the AC50 – broadly, the midpoint of the concentration-response curve, whichever way the signal moves – was 3.98 µM (active).

Regarding `CN(C)Cc1ccccc1-c1cc(NC2CC2)ncn1`, the AC50 is 25.1 µM (active).

On to `CC1(O)CC(=O)N(c2ccccc2)O1` (stereo not drawn), for which the activity, negative = inhibition was 1.65% [at 2.29 µM].

Regarding `COc1ccc2c(Cl)c(-c3nnco3)sc2c1`, the AC50 is 7.08 µM (active).

As to `CCCN(C(=S)Nc1ccccc1)C1CCS(=O)(=O)C1` (stereo not drawn), the “activity, negative = inhibition” value is -16.8%.

For the compound `Cc1ccc2nc(NC(=O)CSc3nc4c(c(=O)n3C)SC(C)C4)sc2c1` (stereo not drawn), the “activity, negative = inhibition” value was 16.7%.

Consider `O=c1c(Cc2ccccc2)c(O)nc2n1CCS2`, for which the activity, negative = inhibition is -2.9% [at 2.29 µM].

For the compound `O=C(O)/C(Cc1ccc([N+](=O)[O-])cc1)=N/O`, the activity, negative = inhibition is -11.6% [at 11.4 µM].

Regarding `CC1CCCC(NC(=O)c2n[nH]c(=O)c3ccccc23)C1C` (stereo not drawn), the AC50 is 12.6 µM (active).

For `O=P(O)(O)O[C@@H]1O[C@H](CO)[C@@H](O)[C@H](O)[C@@H]1O`, the activity, negative = inhibition is -3.16% [at 11.4 µM].

For the compound `Cn1c(CNC(=O)Nc2ccccc2)nnc1SCc1ccccc1`, the AC50 is 14.1 µM (active).

Take `CC(C)n1nnnc1SCC(=O)c1ccc2c(c1)OCCO2`: the “activity, negative = inhibition” value was -28.3%.

As to `COc1ncc2nc(C)c(=O)n(CCC#N)c2n1`, the “activity, negative = inhibition” value is -17.2%.

For `Cc1ccc(S(=O)(=O)CC(O)CN2CCCC2=O)cc1` (stereo not drawn), the “activity, negative = inhibition” value is -2.08%.

As for `COc1ccc(NC(C)=O)cc1NC(=O)CN1CCN(C2c3ccccc3-c3ccccc32)CC1`, the AC50 was 10 µM (active).

`CCCCCCCCCCCCCCCC(=O)NC(C)C`: the “activity, negative = inhibition” value was -13.2%.

With `Cc1cc(C2(c3cc(C)c(O)c(C(=O)O)c3)OS(=O)(=O)c3ccccc32)cc(C(=O)O)c1O`, the activity, negative = inhibition is 5.57% [at 11.4 µM].

In the case of `N[C@@H](Cn1cc(F)c(=O)[nH]c1=O)C(=O)O`, the “activity, negative = inhibition” value is -26.2%.

`Cc1cc(=Nc2ccc3c(c2)c(N)cc(C)[n+]3C)nc(N)n1C`: the activity, negative = inhibition was 3.03% [at 11.4 µM].

For the compound `O=S(=O)(O)c1nc2ccccc2n1Cc1ccccc1`, the “activity, negative = inhibition” value is -3.58%.

With `CCCN(/C=N/c1sc2c(c1C#N)CCCCC2)CCC`, the AC50 is 7.94 µM (active).

With `COc1cccc(-c2cc(N(C)Cc3ccco3)ncn2)c1`, the AC50 is 25.1 µM (active).

For `NC(N)=NNC(=O)C(=O)O`, the activity, negative = inhibition was -1.33% [at 11.4 µM].

As for `COCCNC(=O)COC(=O)/C=C/c1cnc2ccccc2n1`, the activity, negative = inhibition was -3.34% [at 2.29 µM].

Turning to `CCCS(=O)(=O)N1CCCC(C(=O)NCCCN2CCN(c3ccc(F)cc3)CC2)C1` (stereo not drawn), the “activity, negative = inhibition” value was 14.9% [at 2.29 µM].

On to `CCOc1ccc(C(=O)CN2CCN(S(=O)(=O)c3ccc(F)cc3)CC2)cc1`, for which the AC50 is 6.31 µM (active).

On to `CCSc1nc2c(c(=O)[nH]1)C(c1ccncc1)C(C(=O)OC(C)C)=C(C)N2` (stereo not drawn), for which the AC50 was 1.12 µM (active).

With `COc1ccc(C(=O)Nc2cccc(-c3cnc4ccccc4n3)c2)cc1`, the AC50 was 2.51 µM (active).

`COc1ccc(S(=O)(=O)N2CCC(NC(=O)Nc3ccc(C)cc3)CC2)cc1`: the AC50 is 8.91 µM (active).

As for `O=C(O)c1cc(N=Cc2ccccc2O)cc(C(=O)O)c1`, the activity, negative = inhibition is -17.4% [at 11.4 µM].

As to `O=C(c1cccc(F)c1)N1CCC2(CCCN(C(c3ccccc3)c3ccccc3)C2)CC1`, the “activity, negative = inhibition” value was -29.9%.

For the compound `O=C(O)C(Cc1cccs1)C(=O)O`, the activity, negative = inhibition was -8.79% [at 11.4 µM].

For the compound `O=C(Nc1cccn2ncnc12)c1ccc(Cl)cc1Cl`, the “activity, negative = inhibition” value is -10.8%.

In the case of `C=C(C)COc1ccc(-c2n[nH]c(C)c2-c2ccc(OC)cc2)c(O)c1`, the AC50 is 10 µM (active).

Turning to `CCCCCCN(CCCCCC)C(=O)Cc1c(-c2ccc(Cl)cc2)[nH]c2ccc(Cl)cc12`, the AC50 is 12.6 µM (active).

As for `Cc1ccccc1-c1ccc2ncnc(NC3CC3)c2c1`, the AC50 was 3.16 µM (active).

On to `O=c1c(-c2ccccc2)nc2cnc(N3CCOCC3)nc2n1Cc1cccs1`, for which the AC50 result was “inactive”.

As for `O=C(CNC(=O)/C(=C\c1ccccc1)NC(=O)c1ccc(Br)cc1)OCc1ccccc1`, the AC50 is 0.2 µM (active).

With `Cc1ccc(S(=O)(=O)O/N=C2/CCCc3occc32)cc1`, the “activity, negative = inhibition” value was 1.14%.

As to `COCCn1c(=O)c(-c2ccccc2)nc2cnc(Nc3ccccc3)nc21`, the AC50 is 12.6 µM (active).

As to `CCNc1ncc2nc(-c3cccs3)c(=O)n(Cc3cccs3)c2n1`, the AC50 was 6.31 µM (active).

In the case of `c1ccc(CNc2nc(-c3ccc4c(c3)OCO4)nc3ccccc23)cc1`, the AC50 was 1 µM (active).

Consider `CCCCNN`, for which the activity, negative = inhibition was -7.03% [at 11.4 µM].

With `Cn1c(=O)n2n(c1=O)[C@H]1[C@H](O)[C@H]3O[C@@H]3/C(=N/OC[C@@H](O)COCc3ccco3)[C@@H]1CC2`, the activity, negative = inhibition is -23.8% [at 11.4 µM].

For `Cc1ccc(CSc2nc3c(c(SCC(=O)O)n2)CCCC3)cc1`, the “activity, negative = inhibition” value was 8.65%.

Consider `COCCn1nc2cc(C(=O)NCc3cc(C(F)(F)F)cc(C(F)(F)F)c3)ccc2c1OC`, for which the activity, negative = inhibition was 10.6% [at 2.29 µM].

On to `O=C(NCc1ccco1)c1ccccc1NS(=O)(=O)c1ccc(Br)s1`, for which the activity, negative = inhibition is -21% [at 2.29 µM].

`O=c1c(-c2ccccc2)nc2cnc(N3CCNCC3)nc2n1Cc1ccc(F)cc1`: the AC50 is 3.16 µM (active).

For `C=CCc1cccc(C2Nc3ccccc3C(=O)N2O)c1O` (stereo not drawn), the AC50 is 20 µM (active).

Regarding `O=C(Nc1ccc(Nc2ccc3c(c2)C(=O)c2ccccc2C3=O)c2c1C(=O)c1ccccc1C2=O)c1ccccc1`, the activity, negative = inhibition is -7.98% [at 11.4 µM].

For `Cc1ccc(C2/C(=C(/O)c3ccc(Cl)cc3)C(=O)C(=O)N2CC2CCCO2)o1` (stereo not drawn), the “activity, negative = inhibition” value was -22.7%.

In the case of `COC(=O)c1[nH]c2ccc(Br)cc2c1NC(=O)CN1CCN(C2CCCCC2)CC1`, the AC50 was 14.1 µM (active).

As to `COC(=O)c1ccc(C#CC(NP(=O)(c2ccccc2)c2ccccc2)c2ccccc2)cc1` (stereo not drawn), the “activity, negative = inhibition” value was -25.5%.

Take `CC1CCCC(n2c(=S)[nH]c3ccccc3c2=O)C1C` (stereo not drawn): the AC50 was 7.94 µM (active).

With `CC(C)/C(=N/[N+](C)(C)C)c1ccccc1`, the activity, negative = inhibition was -14.9% [at 11.4 µM].

In the case of `Cc1nc2ccccc2nc1-c1ccc(N=[N+]([O-])c2ccc(-c3nc4ccccc4nc3C)cc2)cc1`, the activity, negative = inhibition is 3.4% [at 11.4 µM].

Consider `Cc1ccc(C)c(S(=O)(=O)NC(C)C(=O)Nc2ccc(-c3nc4ccccc4s3)cc2)c1` (stereo not drawn), for which the AC50 is 3.55 µM (active).

Regarding `FC(F)(F)c1ccccc1-c1cncnc1Nc1ccccc1`, the AC50 was 0.501 µM (active).

`N#Cc1ccc(C(c2nnnn2C2CCCC2)N2CCC(Cc3ccccc3)CC2)cc1` (stereo not drawn): the AC50 was 4.47 µM (active).

Take `O=C(N/N=C/c1c(Nc2cccc(C(F)(F)F)c2)nc2ccccn2c1=O)c1ccccc1`: the “activity, negative = inhibition” value was -5.45%.

In the case of `CCOC(=O)c1[nH]c(C(=O)O)c(CCN(CC)CC)c1C`, the “activity, negative = inhibition” value is -2.71%.

As for `O=C(Oc1ccccc1N1C(=O)C2CCCCC2C1=O)c1ccccc1` (stereo not drawn), the activity, negative = inhibition was -1.02% [at 2.29 µM].

On to `O=C(O)CCc1nc(-c2ccccc2-n2cccc2)no1`, for which the AC50 was 2.51 µM (active).

As to `N=C(N)SCc1cccc(-c2nc3ccccc3c(=O)o2)c1`, the activity, negative = inhibition was -20.1% [at 11.4 µM].

Turning to `COc1ccc(OC)c(C2N(c3cc(C)on3)C(=O)C3CCCN32)c1` (stereo not drawn), the “activity, negative = inhibition” value is -29.9%.

Regarding `CN[C@@H]1[C@H](O[C@@H]2O[C@H](CO)[C@@H](N)[C@H](O)[C@@H]2O)O[C@H]2C[C@@H](N)[C@@H](O[C@H]3[C@@H](O)[C@H](O)[C@H](N)C[C@@H]3N)O[C@H]2[C@H]1O`, the activity, negative = inhibition is -2.1% [at 25.6 µM].

As to `O=S1(=O)N[C@H]2CC[C@@H]3NS(=O)(=O)N[C@H]4CC[C@H](N1)N4S(=O)(=O)N23`, the activity, negative = inhibition is 5.02% [at 11.4 µM].

On to `NC(=S)SCCC(=O)O`, for which the activity, negative = inhibition was -7.17% [at 11.4 µM].

In the case of `C/C(CCC(=O)OC[C@@H]1O[C@H](C#Cc2ccccc2)C=C[C@@H]1Oc1ccc(C)cc1)=N/O[C@@H](C)CN1CCCCc2nc(C)c(C)cc21`, the AC50 is 3.16 µM (active).

As for `O=C(O)[C@@H](O)[C@@H](O)[C@H](O)[C@H](O)CO`, the activity, negative = inhibition was -3.9% [at 11.4 µM].

On to `O=C(CCCn1c(=S)[nH]c2cc3c(cc2c1=O)OCO3)N1CCN(c2ncccn2)CC1`, for which the AC50 is 2 µM (active).

Regarding `Cn1c(=O)c2c(n(Cc3ccccc3)c1=O)NC(=O)C2CC(=O)NCc1cccc(Cl)c1` (stereo not drawn), the AC50 was 6.31 µM (active).

`CO[C@@H]1COC(=O)[C@H]2CCCN2C(=O)C/C=C\[C@@H](C)[C@H](OC)COC(=O)[C@H]2CCCN2C(=O)C/C=C\[C@H]1C`: the activity, negative = inhibition is -3.39% [at 11.4 µM].

For the compound `CCc1cccc(NC(=O)CN(C)S(=O)(=O)c2cnc[nH]2)c1`, the AC50 was 2.51 µM (active).

In the case of `COC(=O)c1nn(C23CC4CC(CC(C4)C2)C3)c2c1C(=O)N(c1ccc(F)cc1)C2=O`, the “activity, negative = inhibition” value was -13%.

Turning to `CCOc1[nH]n(-c2ccc(Cl)cc2)c(=O)c1C=Nc1ccc(O)cc1`, the “activity, negative = inhibition” value is -15.4%.

Take `CC(=O)Nc1ccc(S(=O)(=O)NCC2CCC(C(=O)N3CCN(c4ccccn4)CC3)CC2)cc1` (stereo not drawn): the AC50 is 12.6 µM (active).

With `Cc1nc2sccc2c(=O)n1-c1cccc(Cl)c1`, the “activity, negative = inhibition” value is 17.4% [at 11.4 µM].

As for `O=C1CC(c2ccccc2)Cc2nc(N3CCc4ccccc4C3)ncc21` (stereo not drawn), the activity, negative = inhibition was 2.14% [at 2.29 µM].

`CC(=O)c1c(O)cc(=O)n(-c2ccccc2)c1-c1cccc2ccccc12`: the “activity, negative = inhibition” value is 5.76%.

Regarding `COC(=O)[C@@]1(Cc2ccc(F)cc2)[C@H]2c3cc(C(=O)N(C)C)n(Cc4ccc(C)c(F)c4F)c3C[C@H]2CN1C(=O)c1ccccc1`, the AC50 is 0.794 µM (active).

Turning to `Cc1ccc(C(CC(N)=O)c2ccco2)cc1` (stereo not drawn), the “activity, negative = inhibition” value is -1.79%.

`CN(C)c1ccc(/C=C2/C(=O)Nc3ccccc32)cc1`: the AC50 was 10 µM (active).

Regarding `O=C(O)CC[C@]1(C(=O)O)CCC(=O)c2ccccc21`, the activity, negative = inhibition is -0.615% [at 11.4 µM].

Turning to `O=C(CSc1nnc(CNc2ccc(F)cc2)o1)OC1CCCCC1`, the AC50 is 28.2 µM (active).

In the case of `CCOC(=O)c1sc(NC(=O)CSc2nc(C)cc(C)c2C#N)c(C#N)c1C`, the activity, negative = inhibition was -17.1% [at 2.29 µM].

With `CCCc1cc(=O)oc2c(CN3CCOCC3)c(O)ccc12`, the activity, negative = inhibition was 1.81% [at 2.29 µM].

Source of the values: PubChem BioAssay AID1851 (National Center for Advancing Translational Sciences (NCATS), 2009).
